Data published in the supplement of paper PMC13380429.

System: Vero E6 infected with SARS-CoV-2
Assay: inhibition of SARS-CoV-2 cytopathic effect; higher = more antiviral protection, active = above 15
Details: 48 h

Measured: inhibition of SARS-CoV-2 cytopathic effect

CC(C)(C)NS(=O)(=O)c1cncc(-c2cc(F)c3nc(N)nn3c2)c1
inactive: 1 nM 3.23% | 8.33 nM 2.61% | 100 nM -1.19% | 833.33 nM 0.27% | 10000 nM 0.39%

c1ccc([C@@H]2C[C@H]2NC2CCNCC2)cc1
inactive: 1 nM -2.71% | 8.33 nM 1.14% | 100 nM 0.53% | 833.33 nM 1.44% | 10000 nM -2.6%

C=C[C@@]1(C)CC(=O)[C@]2(O)[C@@]3(C)[C@@H](O)CCC(C)(C)[C@@H]3[C@H](O)[C@H](OC(C)=O)[C@@]2(C)O1 [colforsin]
inactive: 1 nM 2% | 8.33 nM 2.29% | 100 nM 2.56% | 833.33 nM -1.53% | 10000 nM 0.905%

N#CC[C@@H](C1CCCC1)n1cc(-c2ncnc3[nH]ccc23)cn1 [ruxolitinib-(S)]
inactive: 1 nM -2.23% | 8.33 nM -0.87% | 100 nM -1.21% | 833.33 nM 0.43% | 10000 nM -3.24%

O=C(CC(c1ccccc1)c1ccccc1)N1CCN(C(c2ccccc2)c2ccccc2)CC1
inactive: 1 nM -0.56% | 8.33 nM -1.82% | 100 nM -3.93% | 833.33 nM 1.53% | 10000 nM 3.27%

CCNC(=O)CCC/C=C\C[C@@H]1[C@@H](/C=C/[C@@H](O)CCc2ccccc2)[C@H](O)C[C@@H]1O [bimatoprost]
inactive: 1 nM -2.31% | 8.33 nM -0.42% | 100 nM -0.15% | 833.33 nM -0.88% | 10000 nM 3.04%

CC[C@@H](C)CNCC(=O)N1CCc2sccc2[C@@H]1COc1cccc(C)c1
inactive: 1 nM 2.77% | 8.33 nM 3.61% | 100 nM 2.09% | 833.33 nM 1.08% | 10000 nM -6.12%
